Here are results for twelve compounds from ChEMBL document CHEMBL1201862, “PubChem BioAssay data set” (2004).

Structures are written as SMILES. The campaign covered roughly 410,000 compounds. About 7,200 (1.8%) were called active. Inconclusive results (about 7%) are left out. The rule behind the calls is not given here. Shown is part of a subset that was picked to be rich in actives.

The target of this assay is TAR DNA-binding protein 43 (Homo sapiens) (UniProt Q13148). Description: qHTS of TDP-43 Inhibitors. The format is functional. (In general: qHTS replaces the single test concentration by a dilution series.)
TAR DNA-binding protein 43 (Homo sapiens), sequence (Q13148 whole entry): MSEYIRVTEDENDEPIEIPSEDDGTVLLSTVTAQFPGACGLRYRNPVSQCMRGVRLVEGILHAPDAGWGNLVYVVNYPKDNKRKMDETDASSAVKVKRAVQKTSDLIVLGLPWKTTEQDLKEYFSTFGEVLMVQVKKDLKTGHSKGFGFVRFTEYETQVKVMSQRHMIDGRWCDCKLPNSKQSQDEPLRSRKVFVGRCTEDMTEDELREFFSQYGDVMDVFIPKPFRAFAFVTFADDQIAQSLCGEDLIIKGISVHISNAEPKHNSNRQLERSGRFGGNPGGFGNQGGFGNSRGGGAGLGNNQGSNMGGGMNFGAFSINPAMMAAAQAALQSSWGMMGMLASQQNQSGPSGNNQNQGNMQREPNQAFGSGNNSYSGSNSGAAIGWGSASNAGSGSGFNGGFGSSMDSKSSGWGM
On to `COc1ccc(OCC(O)COc2ccc(C(=O)O)cc2)cc1` (configuration not stated), for which the Potency is 100 µM (active).

On to `O=C(O)Cc1ccccc1Nc1c(Cl)cccc1Cl`, for which the Potency is 15.8 µM (active).

As for `Cc1ccc(N(Cc2ccccc2)C(=O)c2cc(S(=O)(=O)N3CCOCC3)ccc2Cl)cc1`, the Potency entry is “inactive”.

For the compound `O=C(N/N=C/c1ccc(O)c2ncccc12)c1cccc(Br)c1`, the Potency entry was “inactive”.

With `CCOc1cc(N2CCOCC2)c(OCC)cc1NC(=O)Cn1[nH]c(=O)c2ccccc2c1=O`, the Potency was 79.4 µM (active).

`COc1ccc(Cl)cc1NC(=O)C1CCCN(c2cc(C)nc3ncnn23)C1` (configuration not stated): the Potency entry is “inactive”.

With `CN(C(=O)COC(=O)c1cccnc1Nc1cccc(C(F)(F)F)c1)C1CCS(=O)(=O)C1` (configuration not stated), the Potency result was “inactive”.

`Cc1ccc(-c2cc(C(=O)N3N=C(C(F)F)CC3(O)C(F)F)c3ccccc3n2)cc1C` (configuration not stated): the Potency result was “inactive”.

Take `Clc1ccc(-c2nnc(COc3ncnc4ccccc34)o2)cc1`: the Potency result was “inactive”.

Take `O=C(Nc1ccccc1)c1ccccc1NS(=O)(=O)c1ccc(Cl)s1`: the Potency result was “inactive”.

For the compound `COc1ccc2[nH]c3c(C)c4ccncc4c(C)c3c2c1`, the Potency entry is “inactive”.

For `O=C(Nc1cccc(F)c1)c1ccc2c(c1)OCCO2`, the Potency entry was “inactive”.
